In the supplement of paper PMC8728848:
This is one part of a sample in which the strongest signals are shown more often than they occur.

Tests used:
Assay in all cases: glycan array binding signal (z-score within array); higher = stronger binding
Settings in all cases: glycan notation: IUPAC condensed, linker removed
[1] = target: Fuc(a1-2)Gal(b1-3)GalNAc(b1-3)Gal
Procedure, shortened: (§1)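 Negative Z-scores can be read as non-binding. The Z-score is calculated within each array and then averaged across arrays of one protein sequence at different concentrations or buffers and across linkers. Arrays, 3228 in all, were curated from the Consortium for Functional Glycomics database and kept only where the protein sequence was available.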

[2] = target: Fuc(a1-2)Gal(b1-3)GlcNAc(b1-3)[Fuc(a1-2)Gal(b1-3)GlcNAc(b1-6)]GalNAc
Procedure, shortened: as §1

[3] = target: Fuc(a1-2)Gal(b1-4)GlcNAc(b1-3)Gal(b1-4)GlcNAc(b1-3)Gal(b1-4)GlcNAc
Procedure, shortened: as §1

[4] = target: Fuc(a1-2)Gal(b1-4)GlcNAc(b1-3)GalNAc
Procedure, shortened: as §1

[5] = target: Fuc(a1-2)[Gal(a1-3)]Gal(b1-3)GlcNAc(b1-2)Man(a1-3)[Fuc(a1-2)[Gal(a1-3)]Gal(b1-3)GlcNAc(b1-2)Man(a1-6)]Man(b1-4)GlcNAc(b1-4)GlcNAc
Procedure, shortened: as §1

[6] = target: Fuc(a1-2)[Gal(a1-3)]Gal(b1-4)GlcNAc(b1-2)Man(a1-3)[Fuc(a1-2)[Gal(a1-3)]Gal(b1-4)GlcNAc(b1-2)Man(a1-6)]Man(b1-4)GlcNAc(b1-4)GlcNAc
Procedure, shortened: as §1

[7] = target: Fuc(a1-2)[Gal(a1-3)]Gal(b1-4)[Fuc(a1-3)]GlcNAc
Procedure, shortened: as §1

[8] = target: Fuc(a1-2)[GalNAc(a1-3)]Gal(b1-3)GlcNAc(b1-6)GalNAc
Procedure, shortened: as §1

[9] = target: Fuc(a1-3)[Gal(b1-4)]GlcNAc(b1-6)GalNAc
Procedure, shortened: as §1

[10] = target: Fuc(a1-3)[Gal3S(b1-4)]GlcNAc
Procedure, shortened: as §1

Fuc(a1-4)GlcNAc = target: Fuc(a1-4)GlcNAc
Procedure, shortened: as §1

Gal(a1-3)Gal(b1-4)Glc = target: Gal(a1-3)Gal(b1-4)Glc
Procedure, shortened: as §1

[11] = target: Gal(a1-3)Gal(b1-4)GlcNAc(b1-6)GalNAc
Procedure, shortened: as §1

Gal(b1-3)Gal(b1-4)GlcNAc = target: Gal(b1-3)Gal(b1-4)GlcNAc
Procedure, shortened: as §1

Gal(b1-3)GalNAc = target: Gal(b1-3)GalNAc
Procedure, shortened: as §1

Gal(b1-3)GalNAc(b1-3)Gal = target: Gal(b1-3)GalNAc(b1-3)Gal
Procedure, shortened: as §1

[12] = target: Gal(b1-3)GlcNAc(b1-2)[Gal(b1-3)GlcNAc(b1-6)]Man(a1-6)[Gal(b1-3)GlcNAc(b1-2)Man(a1-3)]Man(b1-4)GlcNAc(b1-4)GlcNAc
Procedure, shortened: as §1

[13] = target: Gal(b1-3)GlcNAc(b1-3)Gal(b1-4)Glc
Procedure, shortened: as §1

[14] = target: Gal(b1-3)GlcNAc(b1-3)Gal(b1-4)GlcNAc(b1-2)[Gal(b1-3)GlcNAc(b1-3)Gal(b1-4)GlcNAc(b1-6)]Man(a1-6)[Gal(b1-3)GlcNAc(b1-3)Gal(b1-4)GlcNAc(b1-2)Man(a1-3)]Man(b1-4)GlcNAc(b1-4)[Fuc(a1-6)]GlcNAc
Procedure, shortened: as §1

[15] = target: Gal(b1-3)GlcNAc(b1-3)Gal(b1-4)GlcNAc(b1-3)Gal(b1-4)GlcNAc(b1-2)[Gal(b1-3)GlcNAc(b1-3)Gal(b1-4)GlcNAc(b1-3)Gal(b1-4)GlcNAc(b1-6)]Man(a1-6)[Gal(b1-3)GlcNAc(b1-3)Gal(b1-4)GlcNAc(b1-3)Gal(b1-4)GlcNAc(b1-2)Man(a1-3)]Man(b1-4)GlcNAc(b1-4)[Fuc(a1-6)]GlcNAc
Procedure, shortened: as §1

[16] = target: Gal(b1-3)GlcNAc(b1-3)Gal(b1-4)GlcNAc(b1-6)[Gal(b1-3)GlcNAc(b1-3)]Gal(b1-4)Glc
Procedure, shortened: as §1

[17] = target: Gal(b1-3)GlcNAc(b1-3)GalNAc
Procedure, shortened: as §1

[18] = target: Gal(b1-4)GlcNAc(a1-6)Gal(b1-4)GlcNAc
Procedure, shortened: as §1

[19] = target: Gal(b1-4)GlcNAc(b1-2)[Gal(b1-4)GlcNAc(b1-4)]Man(a1-3)[Gal(b1-4)GlcNAc(b1-2)[Gal(b1-4)GlcNAc(b1-6)]Man(a1-6)][GlcNAc(b1-4)]Man(b1-4)GlcNAc(b1-4)GlcNAc
Procedure, shortened: as §1

[20] = target: Gal(b1-4)GlcNAc(b1-2)[Gal(b1-4)GlcNAc(b1-4)]Man(a1-3)[GlcNAc(b1-4)][Gal(b1-4)GlcNAc(b1-2)Man(a1-6)]Man(b1-4)GlcNAc(b1-4)GlcNAc
Procedure, shortened: as §1

[21] = target: Gal(b1-4)GlcNAc(b1-3)Gal(b1-4)GlcNAc(b1-2)[Gal(b1-4)GlcNAc(b1-3)Gal(b1-4)GlcNAc(b1-6)]Man(a1-6)[Gal(b1-4)GlcNAc(b1-3)Gal(b1-4)GlcNAc(b1-2)Man(a1-3)]Man(b1-4)GlcNAc(b1-4)GlcNAc
Procedure, shortened: as §1

[22] = target: Gal(b1-4)GlcNAc(b1-3)Gal(b1-4)GlcNAc(b1-2)[Gal(b1-4)GlcNAc(b1-3)Gal(b1-4)GlcNAc(b1-6)]Man(a1-6)[Gal(b1-4)GlcNAc(b1-3)Gal(b1-4)GlcNAc(b1-2)Man(a1-3)]Man(b1-4)GlcNAc(b1-4)[Fuc(a1-6)]GlcNAc
Procedure, shortened: as §1

[23] = target: Gal(b1-4)GlcNAc(b1-3)Gal(b1-4)GlcNAc(b1-3)Gal(b1-4)GlcNAc(b1-2)[Gal(b1-4)GlcNAc(b1-3)Gal(b1-4)GlcNAc(b1-3)Gal(b1-4)GlcNAc(b1-6)]Man(a1-6)[Gal(b1-4)GlcNAc(b1-3)Gal(b1-4)GlcNAc(b1-3)Gal(b1-4)GlcNAc(b1-2)Man(a1-3)]Man(b1-4)GlcNAc(b1-4)[Fuc(a1-6)]GlcNAc
Procedure, shortened: as §1

[24] = target: Gal(b1-4)GlcNAc(b1-3)Gal(b1-4)GlcNAc(b1-3)Gal(b1-4)GlcNAc(b1-3)Gal(b1-4)GlcNAc(b1-2)Man(a1-3)[Gal(b1-4)GlcNAc(b1-3)Gal(b1-4)GlcNAc(b1-3)Gal(b1-4)GlcNAc(b1-3)Gal(b1-4)GlcNAc(b1-2)Man(a1-6)]Man(b1-4)GlcNAc(b1-4)GlcNAc
Procedure, shortened: as §1

[25] = target: Gal(b1-4)GlcNAc(b1-3)Gal(b1-4)GlcNAc(b1-3)Gal(b1-4)GlcNAc(b1-3)Gal(b1-4)GlcNAc(b1-2)Man(a1-3)[Gal(b1-4)GlcNAc(b1-3)Gal(b1-4)GlcNAc(b1-3)Gal(b1-4)GlcNAc(b1-3)Gal(b1-4)GlcNAc(b1-2)Man(a1-6)]Man(b1-4)GlcNAc(b1-4)[Fuc(a1-6)]GlcNAc
Procedure, shortened: as §1

B1: rMpL (Macrolepiota procera) (protein)
chain: MSTQVSSGRTYKITNVIAGTVIDLSGEDNKSIIGYPYHSGKNQQWTFNWTGKAWTLRSASSGSYLGIEGTPAGGTRLVAVNDPFEWHIWRDEANENAFRIFVPFTNYNLDLSGYGDTTPGTPVQLWWTWEGLHQTWTIDRP
glycan array binding signal (z-score) [1]: -0.272 | glycan array binding signal (z-score) [2]: -0.078 | glycan array binding signal (z-score) [3]: -0.248 | glycan array binding signal (z-score) [4]: -0.301 | glycan array binding signal (z-score) [5]: -0.259 | glycan array binding signal (z-score) [6]: -0.257 | glycan array binding signal (z-score) [7]: -0.216 | glycan array binding signal (z-score) [8]: -0.353 | glycan array binding signal (z-score) [9]: -0.065 | glycan array binding signal (z-score) [10]: -0.253 | glycan array binding signal (z-score) (Fuc(a1-4)GlcNAc): -0.316 | glycan array binding signal (z-score) (Gal(a1-3)Gal(b1-4)Glc): -0.194 | glycan array binding signal (z-score) [11]: -0.27 | glycan array binding signal (z-score) (Gal(b1-3)Gal(b1-4)GlcNAc): -0.257 | glycan array binding signal (z-score) (Gal(b1-3)GalNAc): -0.273 | glycan array binding signal (z-score) (Gal(b1-3)GalNAc(b1-3)Gal): -0.243 | glycan array binding signal (z-score) [12]: 3.42 | glycan array binding signal (z-score) [13]: 0.808 | glycan array binding signal (z-score) [14]: 2.4 | glycan array binding signal (z-score) [15]: 3.58 | glycan array binding signal (z-score) [16]: 4.17 | glycan array binding signal (z-score) [17]: 0.153 | glycan array binding signal (z-score) [18]: 9.59 | glycan array binding signal (z-score) [19]: 4.13 | glycan array binding signal (z-score) [20]: 1.46 | glycan array binding signal (z-score) [21]: 1.23 | glycan array binding signal (z-score) [22]: 3.75 | glycan array binding signal (z-score) [23]: 4.71 | glycan array binding signal (z-score) [24]: 3.24 | glycan array binding signal (z-score) [25]: 3.33
